Reference: publication PMC5540273 (PLoS ONE, 2017)

How the values were obtained:
Details in all cases: concentration: 1 μM, replicates: in singlicate; n = 1
[1] = system: T1, CTK
T1 construct: gene MATK

[2] = system: DAPK1
[3] = system: DAPK2
[4] = system: DAPK3
[5] = system: T2, DCAMKL1
T2 construct: gene DCLK1

[6] = system: T3, DCAMKL2
T3 construct: gene DCLK2

[7] = system: T4, DCAMKL3
T4 construct: gene DCLK3

[8] = system: DDR1
[9] = system: DDR2
[10] = system: T5, DLK
T5 construct: gene MAP3K12

[11] = system: T6, DMPK2
T6 construct: gene CDC42BPG

[12] = system: DMPK
[13] = system: T7, DRAK1
T7 construct: gene STK17A

[14] = system: T8, DRAK2
T8 construct: gene STK17B

[15] = system: DYRK1A
[16] = system: DYRK1B
[17] = system: DYRK2
[18] = system: EGFR
[19] = system: EIF2AK1
[20] = system: EPHA1
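Also: KINOMEscan kinase panel screen.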

Structure (SMILES)	%Inh [1] [%]	%Inh [2] [%]	%Inh [3] [%]	%Inh [4] [%]	%Inh [5] [%]	%Inh [6] [%]	%Inh [7] [%]	%Inh [8] [%]	%Inh [9] [%]	%Inh [10] [%]	%Inh [11] [%]	%Inh [12] [%]	%Inh [13] [%]	%Inh [14] [%]	%Inh [15] [%]	%Inh [16] [%]	%Inh [17] [%]	%Inh [18] [%]	%Inh [19] [%]	%Inh [20] [%]
Fc1ccc(-c2nc[nH]c2-c2ccncc2)cc1 [SB-217360]	31	0	0	8	29	0	0	9	34	0	71	0	0	0	6	0	33	31	0	0
O=c1cc(N2CCOCC2)nc2n(Cc3ccccc3F)ccn12 [GSK2297428]	0	0	0	13	57	0	3	10	0	0	0	0	0	0	6	0	9	18	0	3
CS(=O)(=O)CCNCc1nc(-c2ccc3ncnc(Nc4ccc5c(cnn5Cc5ccccc5)c4)c3c2)cs1.Cl.Cl [GW569716]	0	0	0	0	9	0	4	0	24	53	0	0	35	21	36	0	0	–	0	14
Cc1ccccc1Cn1ccn2c(=O)cc(N3CCOCC3)nc12 [GSK2269905]	0	0	0	0	0	7	4	0	0	0	0	0	0	0	16	0	0	15	8	4
NS(=O)(=O)c1cccc(N/C=C2\C(=O)Nc3ccc(S(=O)(=O)Cc4c(Cl)cccc4Cl)cc32)c1 [GSK398099]	0	100	1	21	38	10	0	0	0	52	18	0	0	0	29	14	9	24	0	12
CCc1ccc(-c2ccc3c(c2)-c2n[nH]cc2S(=O)(=O)N3C)cc1	0	24	7	0	34	0	13	0	9	0	0	0	0	0	0	11	0	0	0	11
Cc1c(Cn2c3ccccc3n3c(=O)cc(N4CCOCC4)nc23)cccc1C(F)(F)F [GSK2306394]	10	12	4	0	0	0	0	19	0	0	0	0	0	0	7	0	14	48	0	0
c1ccc(-c2ccnc3[nH]ccc23)cc1 [SB-693578]	0	0	0	19	16	0	0	23	26	37	0	0	8	0	34	0	19	17	6	25
COc1ccc(Nc2nccc(N3CCC(NC(=O)C(C)c4ccc(Cl)cc4)C3)n2)cc1 (centres unmarked) [GSK1379735]	4	0	0	0	0	6	29	28	16	13	0	0	8	0	12	0	3	14	77	0
COc1ccc(Nc2nccc(-c3ccc(NC(=O)c4cc5cc(F)ccc5[nH]4)cc3)n2)cc1 [GSK1229496]	0	55	5	1	11	0	0	63	26	36	4	0	69	19	14	0	0	14	0	0
O=C(Nc1n[nH]c2nc(-c3cccs3)c(Br)cc12)C1CCCC1 [SB-743341]	49	0	3	3	0	7	22	27	0	0	9	5	9	7	24	0	36	1	31	10
CC(C)c1cc(-c2ccc3c(N)n[nH]c3c2)nc(N)n1 [GSK2250882]	0	9	6	25	2	0	0	0	4	21	0	1	98.4	0	28	0	78	17	12	2
Cc1nccc(-c2c(-c3ccc(F)cc3)ncn2CCCN2CCOCC2)n1.Cl [SB-282975]	0	0	99.3	0	0	2	3	0	0	0	9	22	14	22	17	34	0	17	14	24
Cc1ccc(NC(=O)Nc2ccc(Cl)cc2)cc1-c1ccc(C(=O)Nc2ccncc2)cc1 [GSK1398472]	0	16	0	15	18	0	0	99.8	64	0	63	0	3	0	19	0	0	24	0	12
COc1cccc(CNC(=O)NC2CCN(c3ccnc(Nc4ccc(F)cc4)n3)C2)c1 (centres unmarked) [GSK1379723]	22	0	22	7	9	0	0	7	0	0	0	0	0	0	39	5	4	21	0	12
